Data from PubChem BioAssay (NCATS).
Values without a mark were called inactive. Active and inactive are the calls of the source. The rule behind the calls is not given here.
Potency is the fitted concentration of half-maximal effect.

These molecules were tested on HIV-1 nucleocapsid protein NCp7 (binding to TG oligonucleotide) (assay: HIV Nucleocapsid (AID 346;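 note: potency is for inhibitors that block NC binding and lower polarization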)). Conditions: HIV-1 NC / fluorescein-TGTGTGTG probe, fluorescence polarization.
Outline: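 NCp7 100 nM + fluorescein TG4xF 10 nM; Hepes pH 7.5/250mM NaCl/1uM ZnCl2/0.004% PEG 20000; 1 hr RT; FP, 45 s exposure; oligo-only wells as negative control.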
Clc1ccccc1-c1nc(NCc2cccnc2)c2ccccc2n1 gave a Potency of over 20 µM. Molecule COc1ccccc1-c1cncnc1NCc1cccnc1 has a Potency of over 20 µM. Work on Cc1noc(C)c1C(=O)N1CCC2(CC1)CN(c1ncccn1)C2 yielded a Potency of over 20 µM. With c1cncc(CNc2ncnc3ccc(-c4ccoc4)cc23)c1 the Potency was over 20 µM. Molecule COCCn1c(=O)c(CCc2ccccc2)nc2cnc(Oc3ccccc3)nc21 has a Potency of over 20 µM. COc1ccc(Oc2ncc3ncc(=O)n(CCc4ccccc4)c3n2)cc1 showed a Potency of over 20 µM. O=C(c1ccco1)N1CCC2(CC1)CCN(C(c1ccccc1)c1ccccc1)CC2 showed a Potency of over 20 µM. Molecule COC(=O)N1CCC[C@@]2(CCN(C(c3ccccc3)c3ccccc3)C2)C1 has a Potency of over 20 µM. Work on COc1ccccc1CNc1cc(-c2cccnc2)ncn1 yielded a Potency of over 20 µM. Cn1cc(-c2nc3cnc(Oc4cccc(Cl)c4)nc3n(C3CC3)c2=O)c2ccccc21 showed a Potency of over 20 µM. CN(C)c1ccc(-c2nccc(NCc3cccs3)n2)cc1 showed a Potency of over 20 µM. In the case of Cc1cnc(CNc2cc(-c3cccc(C#N)c3)ncn2)cn1, the Potency is reported as over 20 µM. For COc1cccc(Cn2c(=O)c(-c3ccccc3)nc3cnc(N4CCN(C)CC4)nc32)c1, the Potency was over 20 µM. Cc1cnc(CNc2ncnc3ccc(-c4ccccc4C#N)cc23)cn1 gave a Potency of over 20 µM. With COC(=O)N1CCC2(CCN(C(=O)NC(C)C)CC2)CC1 the Potency was over 20 µM. In the case of COc1ccc(Oc2ncc3ncc(=O)n(CCC#N)c3n2)cc1, the Potency is reported as over 20 µM. CN(Cc1ccco1)c1nc(-c2ccc3c(c2)OCO3)nc2ccccc12 was tested, and the Potency was over 20 µM. For CC(=O)N1CCC2(CC1)CCN(c1ccc(-c3ccccc3)cc1)CC2, the Potency was over 20 µM. Work on N#Cc1ccc(CN2CC[C@@]3(CCCN(C(=O)c4cccc(F)c4)C3)C2)cc1 yielded a Potency of over 20 µM. Work on Cc1cnc(CNc2ncnc3ccc(-c4ccccc4C)cc23)cn1 yielded a Potency of over 20 µM. Molecule O=c1cnc2cnc(Nc3ccccc3)nc2n1Cc1ccc(F)cc1 has a Potency of over 20 µM. In the case of Cc1noc(C)c1-c1cc(N2CCN(C)CC2)ncn1, the Potency is reported as over 20 µM. In the case of COc1ccc(CNc2cc(-c3ccccc3OC)ncn2)c(OC)c1, the Potency is reported as over 20 µM. For O=S(=O)(c1ccccc1)N1CCC2(CC1)CN(C(c1ccccc1)c1ccccc1)C2, the Potency was over 20 µM. Cc1nc2cnc(Nc3ccccc3)nc2n(CCC#N)c1=O was tested, and the Potency was over 20 µM. Work on CN(Cc1ccco1)c1ncnc2ccc(-c3ccccc3C(F)(F)F)cc12 yielded a Potency of over 20 µM. CCNc1ncc2nc(C)c(=O)n(Cc3cccc(OC)c3)c2n1 was tested, and the Potency was over 20 µM. COc1ccc(C(=O)N2CCC3(CCCN(Cc4ccc(C#N)cc4)C3)CC2)cc1 gave a Potency of over 20 µM. In the case of COc1cccc(-c2cc(NCc3cccs3)ncn2)c1, the Potency is reported as over 20 µM. COCCn1c(=O)c(-c2ccc(OC)cc2)nc2cnc(N3CCN(C)CC3)nc21 gave a Potency of over 20 µM. CN(C)Cc1ccccc1-c1cncnc1NCc1cccs1 was tested, and the Potency was over 20 µM. For COC(=O)N1CCC[C@@]2(CCN(c3ccccn3)C2)C1, the Potency was over 20 µM. For COc1ccc(Oc2ncc3nc(-c4cccc(C#N)c4)c(=O)n(Cc4cccc(OC)c4)c3n2)cc1, the Potency was over 20 µM. CN(C)C(=O)c1ccc(-c2cncnc2NCCN2CCOCC2)cc1 gave a Potency of over 20 µM. In the case of COc1ccc(-n2c(=O)c(-c3cccs3)nc3cnc(Nc4ccccc4)nc32)cc1, the Potency is reported as 4.01 µM (active). O=c1c(-c2cccc(Cl)c2)nc2cncnc2n1Cc1ccccc1 showed a Potency of over 20 µM. With COc1ccccc1-c1cncnc1Nc1ccccc1 the Potency was over 20 µM. With FC(F)(F)c1ccccc1-c1cncnc1NCCN1CCOCC1 the Potency was over 20 µM. In the case of O=C(c1cnccn1)N1CCC2(CCN(Cc3cc(C(F)(F)F)cc(C(F)(F)F)c3)CC2)CC1, the Potency is reported as over 20 µM.
